Test results from PubChem BioAssay AID651687 (Broad Institute, 2012).
The whole screen tested about 350,000 compounds, of which about 600 (0.17%) were called active. This is one part of a sample in which actives are shown more often than they occur. A number with no mark means an inactive call.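 Rule for the calls: active = every replicate shows inhibition of at least 40%; inconclusive = mean inhibition at least 40% but some replicate below; inactive = the rest.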

Assay: compounds lowering acetylated PGC1a in cells – cell-based, U2OS, AlphaScreen, inhibitor mode, primary screen (AID 651687);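 note: 0% = neutral control wells and 100% = positive control wells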
Details: U2OS PGC1a acetylation, AlphaScreen anti-acetyl-lysine; at 15.6 µM; hits give high values; with virally co-expressed GCN5 acetyltransferase

| SMILES | inhibition |
| --- | --- |
| CC(C)NC(=O)Nc1ccc2c(c1)C(=O)N([C@@H](C)CO)C[C@@H](C)[C@H](CN(C)S(=O)(=O)c1ccccc1)OCCCC[C@@H](C)O2 | 124% (active) |
| CCCNC(=O)C[C@H]1CC[C@H]2[C@@H](COC[C@H](O)CN2C(=O)CC)O1 | 3.49% |
| CCC(=O)N(C)C[C@H]1Oc2cc(-c3ccc(C)cc3)ccc2S(=O)(=O)N([C@@H](C)CO)C[C@H]1C | -11.2% |
| Clc1ccc(C[n+]2cc(-c3ccccc3)n3c2CCC3)cc1 | -17.2% |
| Cc1noc(C)c1S(=O)(=O)Nc1ccc2c(c1)CC(=O)N([C@@H](C)CO)C[C@H](C)[C@H](CN(C)S(=O)(=O)c1ccc(Cl)cc1)O2 | 10.3% |
| CCN1[C@@H]2Cn3c(ccc(-c4cccnc4)c3=O)[C@H]1[C@@H](C(=O)NC1CCCCC1)[C@@H]2CO | 1.27% |
| S=C1NC(c2ccccc2)=NCN1c1ccc(Br)cc1 | 80.9% (active) |
| Cc1cc2c(c(=O)n1C)C(C(C)C)C(C#N)=C(N)O2 (configuration not stated) | 8.23% |
| O=C(C[C@@H]1C[C@@H]2c3cc(NC(=O)c4ccc5c(c4)OCO5)ccc3O[C@@H]2[C@H](CO)O1)NCCc1ccccc1 | -4.93% |
| COc1ccc(NC(=O)N2C[C@H](O)COC[C@H]3O[C@@H](CC(=O)NC4Cc5ccccc5C4)CC[C@@H]32)cc1 | 1.58% |
| CO[C@@H]1CN(C)C(=O)c2ccc(NS(C)(=O)=O)cc2OC[C@H](C)N(C(=O)C2CC2)C[C@H]1C | -8.93% |
| N#CC1=C(N)Oc2cc(N)ccc2C1c1ccccc1 (configuration not stated) | -1.66% |
| C[C@@H]1CN([C@H](C)CO)S(=O)(=O)c2ccc(C#CC3CCCC3)cc2O[C@@H]1CN(C)Cc1ccccc1C(=O)O | -5.77% |
| C[C@H](CO)N1C[C@H](C)[C@@H](CN(C)C(=O)Cc2ccccn2)Oc2cc(-c3cccc(C(=O)N(C)C)c3)ccc2S1(=O)=O | 0.377% |
| C[C@@H]1CN([C@H](C)CO)C(=O)c2cccc(NC(=O)c3nc4ccccc4s3)c2O[C@@H]1CN(C)Cc1ccc(Oc2ccccc2)cc1 | 16.2% |
| CO[C@H]1CN(C)C(=O)c2ccc(NC(=O)NC(C)C)cc2OC[C@@H](C)N(C(=O)CN(C)C)C[C@H]1C | 9.74% |
| COCC(=O)Nc1ccc2c(c1)[C@H]1C[C@H](CC(=O)NCc3cccnc3)O[C@H](CO)[C@H]1O2 | 5.71% |
| C[C@@H]1CN([C@H](C)CO)S(=O)(=O)c2ccc(-c3ccc(C(=O)N(C)C)cc3)cc2O[C@@H]1CN(C)C(=O)Nc1ccccc1F | -11.4% |
| CNC[C@H]1Oc2cc(C#CC3CCCC3)ccc2S(=O)(=O)N([C@H](C)CO)C[C@@H]1C | -10.8% |
| C[C@@H]1CCCCO[C@@H](CN(C)C(=O)c2ccccc2)[C@H](C)CN([C@@H](C)CO)C(=O)c2cc(NS(C)(=O)=O)ccc2O1 | -1.5% |
| N#C[C@H]1[C@H](c2ccc(-c3cccc(F)c3)cc2)[C@@H](CO)N1C(=O)NC1CCCC1 | 4.29% |
| O=C(C1CC1)N1CC(=O)N2[C@H](CO)[C@@H](c3ccc(-c4ccccc4F)cc3)[C@@H]2C1 | 6.24% |
| CCCNC(=O)C[C@H]1CC[C@@H]2[C@H](COC[C@H](O)CN2S(=O)(=O)c2ccccc2F)O1 | -0.728% |

| SMILES | inhibition |
| --- | --- |
| COCC(=O)Nc1ccc2c(c1)OC[C@@H](C)N(Cc1cocn1)C[C@@H](C)[C@@H](OC)CN(C)C2=O | 11.7% |
| COc1ccc(S(=O)(=O)N(C)C[C@H]2Oc3ccc(NS(C)(=O)=O)cc3C(=O)N([C@H](C)CO)C[C@H]2C)cc1 | -5.85% |
| CN1c2ccc(C#Cc3ccccc3F)cc2[C@@H]2[C@@H](CCN2C(=O)Cc2cccnc2)[C@H]1CO | -8.75% |
| CO[C@@H]1CN(C)C(=O)c2ccc(NS(=O)(=O)c3c(C)noc3C)cc2OC[C@H](C)NC[C@@H]1C | 14.4% |
| O=C(C[C@@H]1CC[C@@H](NC(=O)c2cccnc2)[C@H](CO)O1)NCCN1CCCCC1 | 6.21% |
| O=C(c1cccnc1)N1C[C@H]2[C@@H](c3ccccc31)[C@H](CO)N2C(=O)C1CC1 | 8.96% |
| CC[C@H]1CN2CCc3cc(OC)c(OC)cc3[C@@H]2C[C@@H]1C[C@H]1NCCc2cc(OC)c(OC)cc21 | 83.7% (active) |
| Cc1noc(C)c1NC(=O)N(C)C[C@@H]1Oc2ccc(NC(=O)Nc3ccc4c(c3)OCO4)cc2CC(=O)N([C@H](C)CO)C[C@H]1C | -8.32% |
| C[C@@H]1CN([C@H](C)CO)C(=O)c2cc(NC(=O)c3ccccc3)ccc2O[C@@H](C)CCCCO[C@H]1CN(C)C(=O)c1ccncc1 | 8.37% |
| COc1ccc2c3c(n(C)c2c1)[C@@H](CO)N(C(=O)CN1CCOCC1)CC31CCN(C(=O)C2CC2)CC1 | 5.01% |
| CCCC(=O)Nc1ccc2c(c1)C(=O)N(C)[C@@H]1CC[C@H](CC(=O)NCCN3CCCCC3)O[C@@H]1CO2 | 1.12% |
| C[C@@H]1CN([C@H](C)CO)C(=O)c2cccc(NS(=O)(=O)c3cn(C)cn3)c2O[C@@H]1CN(C)Cc1ccc(C(F)(F)F)cc1 | -1.87% |
| CO[C@H]1CN(C)C(=O)c2cc(NC(=O)C3CC3)ccc2OC[C@H](C)N(C(=O)CN(C)C)C[C@H]1C | -4.9% |
| C[C@H](CO)N1C[C@H](C)[C@@H](CN(C)S(=O)(=O)c2cccs2)OCc2ccccc2-c2ccccc2C1=O | -0.156% |
| O=C(O)c1ccc2c(=O)n3c(nc2c1)/C(=C/c1ccc(Cl)c([N+](=O)[O-])c1)CC3 | 12.5% |
| COc1ccccc1C#Cc1cnc2c(c1)C(=O)N([C@@H](C)CO)C[C@@H](C)[C@H](CN(C)C(=O)CN(C)C)O2 | -1.48% |
| CO[C@@H]1CN(C)C(=O)c2ccc(NS(=O)(=O)c3cn(C)cn3)cc2OC[C@H](C)N(CCC(F)(F)F)C[C@@H]1C | -2.06% |
| COc1ccccc1C(=O)Nc1ccc2c(c1)OC[C@@H](C)NC[C@H](C)[C@@H](OC)CN(C)C2=O | -5.63% |
| Cc1noc(C)c1NC(=O)Nc1ccc2c(c1)CC(=O)N([C@@H](C)CO)C[C@@H](C)[C@H](CN(C)C(=O)NC1CCCCC1)O2 | 0.249% |
| C[C@@H]1CN([C@@H](C)CO)C(=O)c2cc(/C=C/c3ccccc3)cnc2O[C@H]1CN(C)C(=O)Nc1ccc(C(F)(F)F)cc1 | -1.88% |
| O=C(NC1=CC(=O)c2ccccc2C1=O)c1ccccc1 | 80.8% (active) |
| C[C@H]1CN([C@@H](C)CO)C(=O)c2cc(-c3ccc(C#N)cc3)cnc2O[C@@H]1CN(C)Cc1ccncc1 | -4.55% |
| CN1CCN(C(=O)C[C@H]2CC[C@H]3[C@@H](COC[C@H](O)CN3CC3CCOCC3)O2)CC1 | 0.0455% |

| SMILES | inhibition |
| --- | --- |
| CO[C@@H]1CN(C)C(=O)c2ccc(NC(=O)NC(C)C)cc2OC[C@H](C)N(Cc2ccc(-c3ccccn3)cc2)C[C@H]1C | -3.93% |
| COc1ccc(NC(=O)Nc2cccc3c2O[C@@H](CN(C)S(=O)(=O)c2ccc(C)cc2)[C@H](C)CN([C@@H](C)CO)C3=O)cc1 | 3.27% |
| CC(C)NC(=O)Nc1ccc2c(c1)C(=O)N([C@@H](C)CO)C[C@@H](C)[C@@H](CN(C)S(=O)(=O)c1ccc(F)cc1)OCCCC[C@H](C)O2 | -0.972% |
| O=C(Nc1ncccc1O)c1ccc(C(=O)c2ccccc2)cc1 | 5.14% |
| COC(=O)C[C@H]1CC[C@@H]2[C@@H](COc3ccc(NC(=O)Nc4ccc(Cl)cc4)cc3C(=O)N2C)O1 | -4.91% |
| COc1ccc(-c2ccc(CCC(=O)O)n2NC(=O)c2ccc(C(C)(C)C)cc2)cc1 | 43.5% (active) |
| N#Cc1ccc(-c2ccc3c(c2)[C@H]2[C@H](CCN2Cc2ccc4c(c2)OCO4)[C@@H](CO)N3)cc1 | -7% |
| O=C(C[C@H]1C[C@@H]2c3cc(NC(=O)c4ccc5c(c4)OCO5)ccc3O[C@@H]2[C@@H](CO)O1)NCc1cccnc1 | -3.47% |
| N=C1C(c2nc3ccccc3s2)=C(O)CN1NC(=O)c1ccc([N+](=O)[O-])cc1 | 100% (active) |
| CC(=O)N(C)C[C@@H]1Oc2ncc(C#CCc3ccccc3)cc2C(=O)N([C@H](C)CO)C[C@H]1C | 2.72% |
| C[C@@H]1CN([C@H](C)CO)C(=O)c2cc(NS(=O)(=O)c3cn(C)cn3)ccc2O[C@@H](C)CCCCO[C@@H]1CN(C)C(=O)CCC(F)(F)F | -2.59% |
| C[C@@H]1CN([C@H](C)CO)S(=O)(=O)c2ccc(C#CC3CCCC3)cc2O[C@@H]1CN(C)Cc1cccnc1 | -39.6% |
| C/C=C/c1ccc([C@H]2[C@H]3CN(S(=O)(=O)c4ccccc4)CCCCN3[C@H]2CO)cc1 | -5.04% |
| Cc1ccc(S(=O)(=O)N(C)C[C@H]2OCCCC[C@@H](C)Oc3ccc(NC(=O)Nc4ccc(F)cc4)cc3C(=O)N([C@@H](C)CO)C[C@H]2C)cc1 | -6.65% |
| COc1ccc2c3c([nH]c2c1)[C@H](CO)N(Cc1ccccc1OC)CC31CCN(S(=O)(=O)c2ccccc2)CC1 | 8.15% |
| C[C@H]1CN([C@@H](C)CO)C(=O)c2cc(C#CC3CCCCC3)cnc2O[C@@H]1CN(C)C(=O)Cc1ccccn1 | -16.1% |
| CCOC(=O)c1ccc2[nH]c(C)c(CN3CCN(C)CC3)c(=O)c2c1 | 59.3% (active) |
| CC(C)NC(=O)N(C)C[C@H]1OCCCC[C@H](C)Oc2ccc(NS(=O)(=O)c3cccs3)cc2C(=O)N([C@H](C)CO)C[C@@H]1C | -3.81% |
| Cc1ccc(S(=O)(=O)N[C@@H]2CC[C@@H](CCn3cc(C(C)C)nn3)O[C@H]2CO)cc1 | -5.62% |
| C[C@@H]1CN([C@H](C)CO)C(=O)Cc2cc(NC(=O)Cn3cnnn3)ccc2O[C@H]1CN(C)CC1CCCCC1 | -7.22% |
| COCC(=O)Nc1ccc2c(c1)OC[C@@H](C)N(C(=O)c1cnccn1)C[C@H](C)[C@@H](OC)CN(C)C2=O | -1.16% |
